This is a sample that favours compounds with a hit; in the whole collection about 2.2% have one here.
mIDH1 inhibitor: qHTS for Inhibitors of mutant isocitrate dehydrogenase 1 (IDH1): qHTS; IDH1-R132H enzyme, NADPH consumption, diaphorase/resazurin fluorescence; 390,000 tested, 0.093% active; Potency, µM (series often up to 76.6 µM), without a hit: at the top dose activity change, negative = inhibition, most hits filed as inhibitors; AID 602179, 2012; Isocitrate dehydrogenase [NADP] cytoplasmic (Homo sapiens), O75874; note: potency is the fitted concentration of half-maximal effect; % is set by controls: 0 for no effect and ±100 for the full control effect; nearly all actives have a fitted effect of over 65% in size
Target sequence (O75874 whole entry R132H, stated change not applied): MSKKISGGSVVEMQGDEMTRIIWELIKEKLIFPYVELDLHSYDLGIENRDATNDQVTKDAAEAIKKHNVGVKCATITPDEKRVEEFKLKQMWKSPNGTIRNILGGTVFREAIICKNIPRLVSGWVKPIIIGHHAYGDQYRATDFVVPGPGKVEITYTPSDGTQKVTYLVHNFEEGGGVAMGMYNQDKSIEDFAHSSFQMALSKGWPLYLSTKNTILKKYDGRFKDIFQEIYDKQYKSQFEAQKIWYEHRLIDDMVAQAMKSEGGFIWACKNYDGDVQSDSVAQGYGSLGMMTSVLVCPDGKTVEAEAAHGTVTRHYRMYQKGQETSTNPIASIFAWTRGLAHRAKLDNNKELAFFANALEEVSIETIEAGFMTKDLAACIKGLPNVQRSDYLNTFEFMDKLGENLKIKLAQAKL
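IDH1-R132H (0.5 ug/mL) preincubated 30 min with compound, then NADPH (0.016 mM) and alpha-KG (2 mM) added; 80 min at RT, pH 7.5. Remaining NADPH coupled via diaphorase/resazurin to fluorescence (540/590 nm); concentration-response curves normalized to no-enzyme control.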
HepG2 viability: qHTS for Inhibitors of TGF-b: Cytotox Counterscreen | HepG2 CAGA-GFP viability, ATP luminescence, 18 h | 410,000 tested, 0.76% active | Potency, µM (titrated, usually from 46.1 µM), without a hit: at the top dose activity change, negative = cytotoxicity, hits mostly cytotoxic | AID 588856, 2011; note: potency is the fitted concentration of half-maximal effect
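HepG2 CAGA-GFP cells (1000/well, DMEM with 1% FBS) received compound, then TGF-beta at 500 pg/mL final, and were incubated 18 hours at 37 degrees C. Viability was read by CellTiter-Glo luminescence. Media-only wells were set as complete cell-killing and DMSO as no toxicity.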
TGFb SMAD3 inh: qHTS for Inhibitors of TGF-b; HepG2 CAGA-GFP TGF-b/SMAD3 reporter, GFP fluorescence, 18 h; TGF-beta stimulated, 500 pg/mL final; 410,000 tested, 1.2% active; Potency, µM (top dose mostly 46.1 µM), for inactives: at the highest dose activity, negative = inhibition, actives largely listed as inhibitors; note: potency is the fitted concentration of half-maximal effect; % is set by controls: 0 for no effect and ±100 for the full control effect; nearly all actives have a fitted effect of over 65% in size
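Inhibition of TGF-beta-driven CAGA-GFP reporter expression in HEPG2 cells is measured by cellular GFP fluorescence after 18 h stimulation with 500 pg/mL recombinant TGF-beta in 1% FBS medium at 37 degrees C.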
ATXN2 expr inh: Primary qHTS for Inhibitors of ATXN expression; HEK-293 ATXN2-luciferase reporter, luminescence, 24 h; AID 1745845, 2022; 360,000 tested, 0.72% active; Potency, µM (doses to about 57 µM), for the others: at the highest dose activity change, negative = inhibition, hits mostly inhibitors; note: potency is the fitted concentration of half-maximal effect; % is set by controls: 0 for no effect and ±100 for the full control effect; nearly all actives have a fitted effect of over 55% in size
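ATXN2-luciferase reporter cells (luciferase flanked by upstream and downstream ATXN2 gene portions) were treated 24 h at 37 °C with compounds at up to 57 uM. SteadyGlo luminescence gave expression; GF-AFC fluorescence gave viability.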
LDHA block: qHTS assay for inhibitors of human lactate dehydrogenase | AID 1347041, 2019 | purified LDHA, NADH/diaphorase-resazurin fluorescence; active compounds read low | activity change, % (values are at about 110 or 230 µM) | L-lactate dehydrogenase A chain (Homo sapiens), P00338 | 480,000 tested, 0.15% active; in the data active = activity change below about -30%; inconclusive = mostly about -25% to -30%;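 note: plate controls were DMSO wells for no effect and wells without enzyme for full effect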
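LDH5 2 nM; NADH 0.06 mM, pyruvate 0.2 mM; 200 mM Tris pH 7.4, EDTA, Tween-20; 5 min RT. Detection: diaphorase 0.133 mg/mL + resazurin 37 µM, fluorescence ex540/em590 at 0 and 20 min; normalized to enzyme-free and DMSO wells.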
ATXN viability: Viability Counterscreen for Primary qHTS for Inhibitors of ATXN expression. 400,000 tested, 0.49% active. S2 cells (HEK-293 line with an ATXN2-luciferase reporter) viability, CellTiter-Fluor protease fluorescence, 24 h. Potency, µM (titrated, usually from 56.7 µM), actives largely listed as cytotoxic. AID 651635, 2014; note: potency is the fitted concentration of half-maximal effect; nearly all actives have a fitted effect of over 40% in size
Numbers without * were called inactive; i = inactive; u = inconclusive; x = no result shown; [ ] = remark or other dose. Unless noted, calls come from the whole dose curve; as a rule, active = well fitted curve in the direction sought with a large enough effect; inconclusive = small, poorly fitted or top-dose-only effect, or another doubt; inactive = no such curve, though single readings can be large; an effect the other way counts as inactive or inconclusive.

SMILES	mIDH1 inhibitor	HepG2 viability	TGFb SMAD3 inh	ATXN2 expr inh	LDHA block	ATXN viability
OC(c1cccc(Cl)c1)c1ncc(-c2ccc3ccccc3c2)[nH]1 (centres undefined)	x	-49%	u	13%	-9	i
CN1c2ccccc2C(C)(C)[C@]12C=Cc1cc(O)ccc1O2	-5%	-38%	18µM*	-14%	14	u
COc1ccccc1-n1cc(CN2CCC3(CCC(CNC(=O)c4ccccc4)O3)CC2)cn1 (centres undefined)	x	x	x	x	x	i
COc1ccc2oc(C(=O)OCC(=O)/C(C#N)=C(\C)N)c(C)c2c1	2%	-16%	-7%	x	-10	i
CCCS(=O)(=O)c1nnnn1-c1cccc(OC)c1	3%	18µM*	u	u	-6	x
O=C(NC1(Cc2ccccc2)CCN(Cc2ccc(-c3ccccc3)cc2)C1=O)c1ccccc1 (centres undefined)	-6%	-25%	u	u	-5	32µM*
O=C(NCc1ccc(Cl)nc1)c1csc(COCCO)n1	x	-1%	-4%	11%	-5	i
Cc1ccc(C)c(C(=O)N(Cc2nc(-c3ccc(Cl)cc3)no2)C(C)C)c1	-4%	-17%	10µM*	u	1	i
Cc1ccc(S(=O)(=O)N2CCCc3cc(NS(=O)(=O)c4ccccc4)ccc32)cc1	-6%	1%	16µM*	0%	-6	x
CC(O)(c1cccc(F)c1)c1nc(-c2cc(F)cc(F)c2)cs1 (centres undefined)	x	-64%	11µM*	0%	-2	u
Cc1ccccc1CN(C)C(=O)Cn1cnc2c1c(=O)n(C)c(=O)n2C	x	x	x	x	9	x
O=C(NC(=S)Nc1cc(Cl)ccc1O)c1cccc(Br)c1	4%	-41%	10µM*	x	1	i
Cc1[nH]c2ccc(F)cc2c1CCN(Cc1cccnc1)C(=S)NC(C)(C)C	-6%	-14%	u	-25%	-3	i
O=C(Nc1ccc(N2CCN(C(=O)c3ccco3)CC2)c(Cl)c1)c1c(F)c(F)c(F)c(F)c1F	2%	-20%	u	28µM*	0	u
Cc1cc(C)c2nc(N(Cc3cccnc3)C(=O)Cc3ccccc3)sc2c1	2%	4%	0%	x	-1	x
O=C(/C=C/c1ccncc1)c1ccc(NC(=O)c2ccccc2F)cc1	1%	5µM*	13µM*	-14%	-12	u
COC(=O)c1[nH]c2ccccc2c1NC(=O)CN1CCCC(C)C1 (centres undefined)	x	x	x	x	4	x
CCc1ccc(OCC(=O)NC(=S)Nc2ccc(C(=O)O)cc2)cc1	2%	-1%	-10%	6%	-5	i
CC(C)(C)C(=O)Nc1ccccc1C(=O)OCc1cc(=O)n2ccsc2n1	10%	4%	27%	-1%	0	i
CN(C)C(=O)c1ccc(N=Nc2c(O)c3ccccc3[nH]c2=O)cc1	-4%	11µM*	15%	-34%	0	u
Oc1ccc(NCc2ccccc2OCc2ccccc2Cl)cc1	x	-58%	x	x	33	x
Cn1cnc([N+](=O)[O-])c1S(=O)(=O)c1ccc(Cl)cc1	-4%	18µM*	11µM*	u	-11	u
COc1ccc(NC(=O)C2CCCN2c2nn3c(=O)cc(C)nc3s2)cc1 (centres undefined)	14%	2%	7%	-3%	3	u
Cc1ccc(S(=O)(=O)Nc2ccc(Nc3nccn4c(-c5ccc6ccccc6c5)cnc34)cc2)cc1	x	4%	u	16%	-87*	i
